Measurements from the GenesisPotency data set.
The whole screen tested about 290,000 compounds, of which about 3,000 (1%) were called active. No stated cut-off is given here; in the data, active means inhibition mostly above about 36% (no sharp cut-off); inactive means mostly below about 34%. The full list was thinned out, with actives kept by preference.

These compounds were tested against T1, Nucleotide-binding oligomerization domain-containing protein 1, Homo sapiens (UniProt Q9Y239) (assay: NOD1 signaling inhibitors, primary screen, cell-based, luminescence, uHTS (AID 1578)).
T1 sequence (whole entry): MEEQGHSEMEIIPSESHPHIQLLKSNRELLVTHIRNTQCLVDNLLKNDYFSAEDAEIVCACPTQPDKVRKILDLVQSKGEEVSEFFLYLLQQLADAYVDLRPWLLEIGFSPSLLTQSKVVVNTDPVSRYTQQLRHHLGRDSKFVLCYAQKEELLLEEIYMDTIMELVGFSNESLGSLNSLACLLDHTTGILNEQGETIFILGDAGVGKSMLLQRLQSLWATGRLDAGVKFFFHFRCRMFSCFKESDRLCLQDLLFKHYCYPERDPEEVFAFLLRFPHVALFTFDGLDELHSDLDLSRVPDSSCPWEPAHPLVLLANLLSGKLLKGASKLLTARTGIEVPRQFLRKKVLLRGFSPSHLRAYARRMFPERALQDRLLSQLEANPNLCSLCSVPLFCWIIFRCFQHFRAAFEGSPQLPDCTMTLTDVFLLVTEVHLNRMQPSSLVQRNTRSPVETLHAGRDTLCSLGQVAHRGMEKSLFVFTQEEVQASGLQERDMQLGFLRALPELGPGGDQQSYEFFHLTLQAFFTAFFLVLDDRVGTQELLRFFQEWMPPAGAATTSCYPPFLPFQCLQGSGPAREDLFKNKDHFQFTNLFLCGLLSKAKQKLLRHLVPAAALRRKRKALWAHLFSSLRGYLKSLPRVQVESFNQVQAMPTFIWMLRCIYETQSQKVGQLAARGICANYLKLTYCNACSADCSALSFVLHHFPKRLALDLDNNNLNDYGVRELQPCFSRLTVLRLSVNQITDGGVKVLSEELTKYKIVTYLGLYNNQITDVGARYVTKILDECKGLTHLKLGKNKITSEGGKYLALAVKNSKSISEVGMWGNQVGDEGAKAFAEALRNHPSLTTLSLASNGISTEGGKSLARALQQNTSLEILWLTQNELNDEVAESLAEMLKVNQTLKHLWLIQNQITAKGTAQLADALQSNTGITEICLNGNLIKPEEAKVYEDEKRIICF
In the case of Cc1cc(C)c(C(=O)/C=C/c2ccc(C(C)C)cc2)c(=O)[nH]1, the outcome is reported as “active”. In the case of CC1=C(C(=O)OCc2ccc3c(c2)OCO3)C(c2ccc(O)c([N+](=O)[O-])c2)NC(=O)N1 (stereo not drawn), the outcome is reported as “active”. In the case of COc1ccc2cc3c(N)nn(C(=O)c4cccc(F)c4)c3nc2c1, the outcome is reported as “active”. For Cc1cc(C(=O)N/N=C/c2cc(Br)cc(Br)c2OC(=O)c2cccc(F)c2)n[nH]1, the outcome was “active”. In the case of O=S1(=O)C=C(Sc2nc3cc(Cl)ccc3o2)c2ccccc21, the outcome is reported as “active”. For COc1ccc2c(c1OC)C(=O)OC2Nc1nc(-c2ccccc2)cs1 (stereo not drawn), the outcome was “active”. With CCCCCCc1cc2cc(S(=O)(=O)c3ccc(F)c(Cl)c3)c(=O)oc2cc1O the outcome was “active”. With Cn1c(=O)c(C(=O)CCl)c(N)n(Cc2ccccc2)c1=O the outcome was “active”. For COc1ccc(NC(=O)/C(Cl)=C(/Cl)S(=O)Cc2ccc(C)cc2)cn1 (stereo not drawn), the outcome was “active”. For COc1ccc(-c2cncnc2-c2ccc(OC)cc2O)cc1, the outcome was “active”. In the case of O=C(N/N=C(\c1ccccc1)c1cccnc1)c1cccc(F)c1, the outcome is reported as “active”. With O=C(NCCCSc1ccccc1)c1cc(Cl)ccc1O the outcome was “active”. With COC(=O)c1sc(NC(=O)c2cc(-c3ccccc3)nc3ccccc23)c(C#N)c1C the outcome was “active”. In the case of O=C(CCl)N(c1ccccc1)c1ccccc1, the outcome is reported as “active”. For CC(/C=C1\SC(=O)N(CCCC(=O)O)C1=O)=C\c1ccccc1, the outcome was “active”. In the case of COc1ccc(NC(=O)/C(Cl)=C(/Cl)S(=O)Cc2ccccc2)cn1 (stereo not drawn), the outcome is reported as “active”. For Cc1ccc2[nH]c3c(N4CCN(Cc5ccccc5)CC4)ncnc3c2c1, the outcome was “active”. With COc1ccc(OC)c(/C=C/c2ccc3cccc(O)c3n2)c1 the outcome was “active”. CC(C)(C)c1ccc(C(=O)N2CCCCCC2=O)cc1 was tested, and the outcome was “active”. With N#CC1=C(N)N2C(=C(C#N)C1c1cccc(Br)c1)Nc1ccccc12 (stereo not drawn) the outcome was “active”. For Cc1ccccc1-n1nnnc1Sc1nnnn1-c1ccccc1, the outcome was “active”. With Cc1csc2ncnc(N3CCN(C(=S)Nc4ccc(F)cc4F)CC3)c12 the outcome was “active”. O=C(C1CCC(CNS(=O)(=O)c2cccs2)CC1)N1CCN(c2ccc(Cl)cc2)CC1 (stereo not drawn) was tested, and the outcome was “active”. In the case of COc1ccc(NC(=O)Cn2nnc(-c3ccccc3NS(=O)(=O)c3ccc(OC)cc3)n2)cc1, the outcome is reported as “active”. In the case of O=C(OCn1ncc(Cl)c(Cl)c1=O)c1ccccc1Cl, the outcome is reported as “active”. With COc1ccc(N(C(=O)CCl)C(C(=O)NCCc2ccccc2)c2cccs2)cc1 (stereo not drawn) the outcome was “active”. CC(=O)c1cccc(NS(=O)(=O)c2ccc(-c3cnc(C4CC4)o3)cc2)c1 was tested, and the outcome was “active”. For Cc1ccc(CS(=O)(=O)c2ccc(C(=O)N3CCN(c4ccccn4)CC3)cc2[N+](=O)[O-])cc1, the outcome was “active”. In the case of O=C(N/N=C/c1ccc([N+](=O)[O-])s1)c1ccccc1Br, the outcome is reported as “active”. With Oc1c(I)cc(Cl)c2cccnc12 the outcome was “active”. O=C(NCCCSc1ccccc1)c1cc(Br)ccc1O was tested, and the outcome was “active”. In the case of O=C(CCl)N(Cc1ccccc1)c1ccccc1, the outcome is reported as “active”. For C(=N\Nc1nc(-c2ccccn2)nc2ccccc12)/c1ccccc1, the outcome was “active”. O=C1NC(=O)/C(=C\c2ccccc2Oc2ccc(F)c(F)c2)S1 was tested, and the outcome was “active”. For O=[N+]([O-])c1ccc(Oc2ccc(F)cc2Br)c2ccncc12, the outcome was “active”. In the case of COc1ccc(NC(=O)c2ccc(-c3ccccc3)cc2)cc1NS(=O)(=O)c1ccc(F)cc1, the outcome is reported as “active”. In the case of N#C/C(=C(/O)COC(=O)CSc1ccc2ccccc2c1)c1nc2ccccc2[nH]1, the outcome is reported as “active”. With Cc1cc(C(=O)CN2C(=O)c3ccccc3S2(=O)=O)c(C)n1CC1CCCO1 (stereo not drawn) the outcome was “active”. In the case of CCOC(=O)c1c(N2C(=O)Nc3cc(Cl)c(Cl)cc3N2O)sc2c1CCCCC2, the outcome is reported as “active”. Cc1ccc(C(=O)Sc2cccccc2=O)cc1 was tested, and the outcome was “active”. For O=C(c1cc(COc2cccc3cnccc23)on1)N1CCCC(CCCO)C1 (stereo not drawn), the outcome was “active”. In the case of Cn1c(=O)c(C#N)c(-c2ccc(F)cc2)c2cc(C(=O)c3cc(Cl)cc(Cl)c3O)cnc21, the outcome is reported as “active”. For CC[n+]1c(C=C2C=C(C)OC(C)=C2)sc2ccccc21.[Cl-], the outcome was “active”. With COc1cccc(C(=O)/C=C/Nc2ccc(S(=O)(=O)Nc3cccc(C(C)=O)c3)cc2)c1 the outcome was “active”. Cc1ccccc1CN1CCc2c(OCC(=O)N3CCCc4ccccc43)cccc2C1=O was tested, and the outcome was “active”. With CC(=O)c1cn(CCOc2ccccc2C)c2ccccc12 the outcome was “active”. For CCC1CCCCN1S(=O)(=O)c1ccc(C(=O)Nc2nnc(-c3ccccc3Cl)o2)cc1 (stereo not drawn), the outcome was “active”. In the case of CC1CCCCN1S(=O)(=O)c1ccc(C(=O)Nc2nnc(-c3ccccc3Cl)o2)cc1 (stereo not drawn), the outcome is reported as “active”. With Cc1cccc(CS(=O)(=O)c2ncc(Cl)c(C(=O)Nc3nnc(C(C)C)s3)n2)c1 the outcome was “active”. For C=CCSc1nc2ccccc2n1C(=O)/C=C/c1ccc(OC)c(OC)c1, the outcome was “active”. With C=CCNC(=S)N/N=C(\C)c1ccccn1 the outcome was “active”. For COc1ccc(-c2cc(=O)oc3cc(OC(=O)C4CCCCC4)c(Cl)cc23)cc1, the outcome was “active”. For Brc1ccc2ncnc(NCc3cccnc3)c2c1, the outcome was “active”.
